Test results published in PubChem BioAssay AID687043 (Milwaukee Institute for Drug Discovery, 2013).
Out of some 16,000 compounds screened, about 250 (1.6%) were called active.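 How the source made its calls: active means inhibition above the average over every tested compound plus 3 SD (cut at about 40% in these data); inactive means the rest.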 The entries come from a sample that favours actives as a whole.

What follows are compounds tested on Hepatitis C virus NS3 helicase (assay: compounds blocking NS3h DNA binding – biochemical, fluorescence polarization, ChemBridge library, primary screen (AID 687043)). Conditions: NS3h Cy5-dT15 DNA binding, at 100 µM, active compounds read high.

Compound | inhibition
O=c1oc(-c2ccco2)nc2ccc(Cl)cc12 | -3.4% (inactive)
COc1ccc(Nc2nc(-c3ccccc3)c3cc(C)ccc3n2)cc1 | 6.7% (inactive)
N#Cc1c(SCC(=O)c2ccc(Cl)cc2)nc2c(c1-c1ccco1)CCCC2 | -2.3% (inactive)
CC(C)n1c(O)c(C2=c3ccccc3=NC2=O)sc1=S | 6.8% (inactive)
Cc1ccc(N2C(=O)CC(NCCc3ccccc3F)C2=O)cc1 (configuration not stated) | 8.2% (inactive)
O=C1NC(=Nc2ccc(F)cc2)S/C1=C\c1cccs1 | 12.6% (inactive)
O=C1N=C(N2CCCC2)S/C1=C\c1cccc(Br)c1 | 9.8% (inactive)
O=c1[nH][nH]c(=O)c2cc(N3CCCC3)ccc12 | 4.3% (inactive)
COc1cc(/C=C2/SC(=S)NC2=O)ccc1OCCOCCOc1ccc(C)cc1 | 18.6% (inactive)
COc1ccccc1N1CCN(/N=C(/C)c2ccncc2)CC1 | -3.7% (inactive)
COc1ccc(-c2nc3cc(NC(=O)C(C)C)ccc3o2)cc1OC | -6.3% (inactive)
Cc1ccnc(SC2CC(=O)N(c3ccccc3)C2=O)n1 (configuration not stated) | 1.2% (inactive)
CCOC(=O)C1=C(C)N=c2s/c(=C/c3c[nH]c4ccccc34)c(=O)n2C1c1ccc(F)cc1 (configuration not stated) | -6.3% (inactive)
CCOc1cc(/C=C2\C=C(c3ccc(C)cc3)OC2=O)ccc1OC(C)=O | -4.9% (inactive)
COc1ccc(Br)cc1/C=C1/SC(=S)N(c2cccc(C(F)(F)F)c2)C1=O | 11.5% (inactive)
Cc1cc(I)ccc1NC(=O)COc1ccc(Br)cc1 | 8% (inactive)
COc1cc(C(=S)N2CCOCC2)cc(OC)c1OC(=O)c1ccc(Br)cc1 | 15.4% (inactive)
O=C(CCc1ccccc1)N1N=C(c2cccc([N+](=O)[O-])c2)CC1(O)C(F)(F)F (configuration not stated) | 8.7% (inactive)
CC(C)(C)C(=O)Nc1ccc(C(=O)Nc2ccc(O)cc2C(=O)O)cc1 | -2.6% (inactive)
Cc1nc(SCC#N)c(C#N)c(C)c1C | 9% (inactive)
Cc1ccc(C(=O)C[n+]2cc(-c3ccccc3)n3c2CCCCC3)cc1 | 54.5% (active)
O=C(Nc1c(F)cc(F)cc1Br)c1cc2n(n1)C(C(F)(F)F)CC(c1cccs1)N2 (configuration not stated) | 11.4% (inactive)
Cc1nc2c([N+](=O)[O-])cc(Br)cc2c(=O)[nH]1 | -12.6% (inactive)

Compound | inhibition
COc1ccccc1CNC(=O)C1CC(=O)N(c2ccc(F)cc2)C1 (configuration not stated) | 1.7% (inactive)
CCC(=O)/C=C1\Sc2ccccc2N1CC | -1.3% (inactive)
Cc1cc(C)n(C(=O)COc2cccc3ccccc23)n1 | 7.8% (inactive)
CCOC(=O)C1=C(C)N=c2s/c(=C\c3ccc(F)cc3)c(=O)n2C1c1cccc(OC)c1 (configuration not stated) | 10% (inactive)
Cc1ccc(C(=O)N/C(=C/c2cccc3ccccc23)C(=O)N2CCCC2)cc1 | -0.3% (inactive)
Cc1ccccc1OCC(=O)Nc1ccc(OC(F)(F)F)cc1 | 2.3% (inactive)
COc1cc(/C=C2/C(=O)N(c3ccccc3)N=C2C)ccc1OC(=O)c1cccs1 | 11.4% (inactive)
CCOc1ccc(C2(Cc3ccccc3)C(=O)c3ccccc3C2=O)cc1 | 5.5% (inactive)
N#Cc1c(N)nc2sc(C(=O)Nc3ccccc3)c(N)c2c1-c1ccco1 | 65.7% (active)
Cc1cccc(N(CC(=O)O)S(C)(=O)=O)c1 | 4.5% (inactive)
O=C(NCCN1CCOCC1)/C(=C/c1ccc(F)cc1)NC(=O)c1ccccc1 | 15.5% (inactive)
Cc1ccc(N2C(=O)NC(=O)/C(=C\c3ccc(I)cc3)C2=O)cc1 | 12.1% (inactive)
C=CCOc1ccccc1C=C1C(=O)NC(=O)NC1=O | 34.9% (inactive)
COc1ccc(C2=N/C(=C/c3ccccc3OC)C(=O)N2c2ccccc2)cc1 | 8.2% (inactive)
CC(Oc1cccc(Cl)c1)C(=O)Nc1ccccc1C(=O)N1CCN(Cc2ccccc2)CC1 (configuration not stated) | 0.3% (inactive)
CCN(CC)c1ccc(NC(=O)/C(=C\c2ccccc2)NC(C)=O)cc1 | 56.6% (active)
O=C(CC(Nc1ccc2ncccc2c1)c1ccc(F)cc1)c1ccccc1 (configuration not stated) | 3.6% (inactive)
C=CCN1C(=O)/C(=C\c2cc(OC)c(O)c([N+](=O)[O-])c2)C(=O)NC1=S | 81.2% (active)
COc1cccc(C2C(C(=O)Nc3ccccc3)=C(C)N=c3s/c(=C\c4ccncc4)c(=O)n32)c1 (configuration not stated) | 2.2% (inactive)
CCOc1cccc2c1N(C(=O)c1ccc(OC)cc1)C(C)(C)C(=S)C2=C1SC(C(=O)OC)=C(C(=O)OC)S1 | 0.9% (inactive)
COc1ccc(C(=O)Oc2ccc3oc(=O)cc(C)c3c2)cc1OC | 48.9% (active)
CCc1c(C)nc2cc(-c3cccs3)[nH]n2c1=O | -7.2% (inactive)
Cc1cc(/C=C(/C#N)C(=O)Nc2ccc(F)cc2)c(C)n1-c1ccc(Cl)cc1 | -2.8% (inactive)

Compound | inhibition
O=C(O)CC1S/C(=N\N=C2/C(=O)Nc3ccccc32)N(c2ccc(O)cc2)C1=O (configuration not stated) | 1.8% (inactive)
O=c1cccc(-c2ccc(Br)cc2)o1 | 0.7% (inactive)
CSc1nsc(SC)c1NC(=O)OCC1([N+](=O)[O-])COC(C)(C)OC1 | 3.2% (inactive)
O=C(COc1ccccc1)Nc1ccc(NC(=O)COc2ccccc2)cc1 | 2.2% (inactive)
Clc1ccc(Cn2c(CNc3ccc(Cl)cc3)nc3ccccc32)cc1 | 9.9% (inactive)
O=C1c2ccc(C(c3ccc4c(c3)C(=O)N(c3ccccc3)C4=O)(C(F)(F)F)C(F)(F)F)cc2C(=O)N1c1ccccc1 | 8.7% (inactive)
O=C(NCc1ccco1)/C(=C/c1cccc(Oc2ccccc2)c1)NC(=O)c1ccccc1 | 9.7% (inactive)
N#CC(C#N)=C1CCCc2ccccc2N1 | -4.1% (inactive)
Cc1cc(C)cc(N2C(=O)NC(=O)/C(=C\c3ccc(F)cc3)C2=O)c1 | 21.8% (inactive)
O=C1NC(=O)C(=Cc2cc([N+](=O)[O-])cc(Br)c2O)C(=O)N1 | 48.9% (active)
CCOC(=O)c1ccc(NC(=O)CN(c2cccc([N+](=O)[O-])c2)S(=O)(=O)c2ccccc2)cc1 | 24.9% (inactive)
Cc1ccc([N+](=O)[O-])cc1NC(=O)C1CC1(c1ccccc1)c1ccccc1 (configuration not stated) | 1.8% (inactive)
O=C(Cn1cncn1)c1ccc(F)c(F)c1 | -2.3% (inactive)
Cc1ccc(/C=N\NC(=O)c2cccnc2)o1 | 1.6% (inactive)
COC(=O)C(NC(=O)c1ccccc1)C12CC3CC(CC(C3)C1)C2 (configuration not stated) | 7.5% (inactive)
C=C(C)COc1ccc2oc(C)c(C(=O)OC)c2c1 | 12.1% (inactive)
O=c1oc2ccc3ccccc3c2cc1-c1ccc(I)cc1 | 4.2% (inactive)
Cc1cccc(NC(=O)/C=C/c2ccc(F)cc2)c1 | 2.2% (inactive)
O=C(COc1ccc(Br)cc1)Nc1cccc(C(F)(F)F)c1 | 3.2% (inactive)
O=C(CN(c1cccc(Br)c1)S(=O)(=O)c1ccccc1)N1CCOCC1 | 3.1% (inactive)
COC(=O)c1cc(NC(=O)c2ccc(OC)cc2)cc(C(=O)OC)c1 | 1.9% (inactive)
O=C(NC(c1ccccc1)c1ccccc1)c1ccc([N+](=O)[O-])cc1Cl | 14.7% (inactive)
Cc1cccc(-c2cc(NC(=O)COc3ccc(Cl)cc3Cl)n[nH]2)c1 | -2.4% (inactive)

Compound | inhibition
COc1ccc(C(=O)CSc2nc(C)cc(C)n2)cc1[N+](=O)[O-] | 18% (inactive)
COc1ccc(C2CC(=O)C3=C(C2)Nc2ccccc2NC3c2ccc(SC)cc2)cc1 (configuration not stated) | 11% (inactive)
CCOC(=O)c1cc2n(n1)C(C(F)(F)F)CC(c1ccco1)N2 (configuration not stated) | 1.4% (inactive)
COc1ccc(CC(=O)Nc2cc(NC(=O)Cc3ccc(OC)cc3)cc(C(=O)NC(C)(C)C)c2)cc1 | 8.2% (inactive)
Cn1c(=O)c2c(nc(Sc3ncn[nH]3)n2C)n(C)c1=O | -6.5% (inactive)
CC(=O)Oc1ccccc1-c1nc2s/c(=C/c3ccco3)c(=O)n2n1 | 6.7% (inactive)
COC(=O)c1cc(C(=O)N(Cc2ccccc2)c2ccccn2)cc([N+](=O)[O-])c1 | 8.4% (inactive)
CC(C)c1ccc(/C=C(\C(=O)c2ccccc2Cl)c2nc3ccccc3o2)cc1 | 10.6% (inactive)
O=C(Nc1ccc(Cl)c(Cl)c1)Nc1nnc(-c2ccc(F)cc2)s1 | 21.5% (inactive)
O=C(/C=C/c1cccc([N+](=O)[O-])c1)Nc1ccc(O)c(-c2nc3ccccc3o2)c1 | 12.7% (inactive)
CC(=O)Nc1c(C)cc(C2(c3cc(C)c(NC(C)=O)c(C)c3)CCCCC2)cc1C | 2.3% (inactive)
COc1ccc(C2C=C(Nc3ccccc3)C(=O)N2c2ccccc2)c(OC)c1 (configuration not stated) | -9.5% (inactive)
COc1ccc2oc(=O)c(C(N)=O)cc2c1 | 2.8% (inactive)
Cc1ccc(CCC(=O)Nc2ncc(Cc3ccc(F)cc3)s2)o1 | -10.4% (inactive)
Cc1cccc(OCCOc2ccc(Cl)cc2/C=C2/SC(=S)N(C)C2=O)c1 | 23.2% (inactive)
OCCNC1CCCc2c1[nH]c1ccc(-c3ccccc3)cc21 (configuration not stated) | 2.8% (inactive)
O=c1c2c(nc3cc(-c4cccc(F)c4)[nH]n13)CCS2 | 57.3% (active)
O=C(Nc1cc(C(F)(F)F)ccc1Cl)C1CC(=O)N(c2ccc(Br)cc2)C1 (configuration not stated) | 2.2% (inactive)
Cc1cccc(N2C(=O)S/C(=C/c3ccc(N(C)C)cc3)C2=O)c1 | 15.9% (inactive)
CCC1=NN2C(=N)/C(=C/c3cc(Br)c(OCc4ccc(F)cc4)c(OC)c3)C(=O)N=C2S1 | 10.4% (inactive)
O=C1C2C3C=CC(C3)C2C(=O)N1/N=C\c1ccc(-c2ccccc2[N+](=O)[O-])o1 (configuration not stated) | 10.6% (inactive)
O=C(c1cnn2c(C(F)(F)F)cc(-c3cccs3)nc12)N1CCCc2ccccc21 | 14.1% (inactive)
COc1ccccc1N1CCN(S(=O)(=O)c2ccc(SC)cc2)CC1 | -1.6% (inactive)
